Measurements published in PubChem BioAssay AID435005 (Broad Institute, 2010).
Several values for one entry are separate records, joined by “and”; a condition that tells them apart may be missing. Identical values can stand only once. Screen size: about 300,000 compounds; about 2,400 (0.8%) were called active.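 The calls were made as follows: active = Every replicate reaches about 75%, or at least half do and their mean reaches it too (limit read from the data); inconclusive = At least half of replicates reach the limit but their mean does not; inactive = Under half of replicates reach the limit.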 Only a selection was taken, and actives are over-represented in it overall. More than one record can exist for a structure, and the calls need not agree.

Assay: inhibitors of cytokine-induced beta cell apoptosis, primary screen, luminescence (AID 435005);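 also: 0% = cytokine-treated negative control wells and 100% = positive control rescue; higher means more ATP so stronger rescue from cytokine killing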
Settings: INS-1E cytokine-induced death, ATP luminescence, 48 h; stronger effect = higher value; percent of positive-control rescue, neutral wells zero; concentration not given here
In the case of `O=C(Nc1nc2c(F)cc(F)cc2s1)C1COc2ccccc2O1` (centres undefined), the protection from apoptosis is reported as 8.45% (inactive).
For `COc1ccc(CCNC(=O)COC(=O)Cc2ccccc2F)cc1`, the protection from apoptosis was -2.5% (inactive).
For `CN(C(=O)c1cccc(NC(=O)Cc2ccc([N+](=O)[O-])cc2)c1)C1CCC1`, the protection from apoptosis was -5.07% (inactive).
In the case of `O=C(NCC#CCSc1nnc(-c2cccc3ccccc23)o1)c1cccs1`, the protection from apoptosis is reported as 109% (active).
With `Cc1ccc(S(=O)(=O)N2[C@@H](c3ccc(Br)cc3)C(C(=O)O)=C[C@H]2CC2CCCC2)cc1` the protection from apoptosis was -9.97% (inactive).
For `FC(F)(F)c1nc2ccccc2nc1N/N=C/c1ccc(Cl)cc1`, the protection from apoptosis was 7.12% (inactive).
For `COc1cc(/C=C/C(=O)OCC(=O)NCCCc2ccccc2)ccc1O`, the protection from apoptosis was -1.98% (inactive).
For `CCOC(=O)C1CCN(CC(=O)Nc2ccc(OC)c(S(=O)(=O)N3CCCCC3)c2)CC1`, the protection from apoptosis was 0.731% (inactive).
For `Fc1cc(F)c2nc(Nc3nc4c(F)cccc4s3)sc2c1`, the protection from apoptosis was 103% (active).
With `CC(=O)c1ccc(NC(=O)CSc2nc3ccccc3c(=O)n2CCCN2CCOCC2)cc1` the protection from apoptosis was -12.1% (inactive).
For `O=C(c1cccc(Cl)c1)N1CCN(Cc2ccccc2)CC1`, the protection from apoptosis was -9.96% (inactive).
With `COc1cc(C(=O)NC2CCN(C)CC2)ccc1Nc1ncc2c(n1)N(C1CCC(O)CC1)CCC(=O)N2C` (centres undefined) the protection from apoptosis was -0.596% (inactive).
For `O=S(=O)([N-]c1nc2ccccc2nc1-[n+]1ccc(Cc2ccccc2)cc1)c1ccc(Br)s1`, the protection from apoptosis was 118% (active).
For `C[C@@H]1CN([C@@H](C)CO)C(=O)c2cc(NC(=O)C3CC3)ccc2O[C@H]1CN(C)C`, the protection from apoptosis was 0.593% (inactive).
With `CCC(CO)Oc1cc(NC(=O)c2ccc(Cl)cc2)c2ncn(C(C)C)c2c1` (centres undefined) the protection from apoptosis was 2.88% (inactive).
In the case of `COC(=O)C1=C(C)N(Cc2ccccc2)C(=NCCCOC(C)C)N[C@H]1c1ccccc1`, the protection from apoptosis is reported as 11.4% (inactive).
With `C=CCC[C@H](Cc1ccc(F)cc1)C(=O)OC[C@@H](Cc1c[nH]c2ccccc12)NC(=O)[C@H](CC=C)CC(=O)N[C@H](CO)Cc1ccccc1` the protection from apoptosis was -1.63% (inactive).
In the case of `O=C(Nc1c2c(nc3ccccc13)CCCC2)c1ccccc1Br`, the protection from apoptosis is reported as -2.43% (inactive).
With `COc1cccc(NC(=O)COC(=O)c2ccc3ccccc3n2)c1` the protection from apoptosis was -5.49% (inactive).
For `Cn1c(=O)[nH]c(=O)c2c1nc(N1CCN(CCO)CC1)n2CCSc1nc2ccccc2s1`, the protection from apoptosis was 2.68% (inactive).
For `CCCN(CC(=O)Nc1ccccc1C)C(=O)c1ccc2[nH]c3c(c2c1)CC(C)CC3` (centres undefined), the protection from apoptosis was 8.11% (inactive).
With `Cc1ccc(NC(=O)C2CC2)cc1S(=O)(=O)N1CCOCC1` the protection from apoptosis was -4.34% (inactive).
In the case of `Cc1ccc(C(=O)C[n+]2cc(-c3ccccc3)n3c2CCCCC3)cc1`, the protection from apoptosis is reported as 80.4% (active) and 69.5% (inactive).
For `O=C(N/N=C/c1ccoc1)c1ccc(Cl)cc1Cl`, the protection from apoptosis was -6.52% (inactive).
In the case of `Cc1ccc(-n2[nH]c(C)c(/C=N/NC(=O)c3cccc([N+](=O)[O-])c3)c2=O)cc1C`, the protection from apoptosis is reported as 106% (active).
For `COc1cnc(-c2ccccn2)nc1Oc1ccc(C(C)(C)C)cc1`, the protection from apoptosis was 97.3% (active).
With `COc1cc(/C=N/Nc2nc3ccccc3s2)ccc1O` the protection from apoptosis was -9.44% (inactive).
With `O=C(Nc1ccccc1)N1CCC(C(=O)N2CCN(Cc3ccccc3)CC2)CC1` the protection from apoptosis was -2.8% (inactive).
For `COc1cccc(OCCCN2CCCCCC2)c1`, the protection from apoptosis was -3.45% (inactive).
With `S=c1[nH]nc(-c2cc(-c3ccccc3)n[nH]2)n1/N=C/c1c2ccccc2cc2ccccc12` the protection from apoptosis was 10.1% (inactive).
In the case of `CC1O[C@@H](OC2C(O)C(C)O[C@H](OC(=O)[C@]34CCC(C)(C)C[C@H]3C3=CCC5[C@@]6(C)CC(O)C(O[C@@H]7OC(CO)C(O)[C@@H](O)[C@@H]7O)[C@@](C)(C(=O)O)C6CC[C@@]5(C)[C@]3(CO)CC4)C2O[C@H]2OC(C)[C@@H](O[C@@H]3OCC(O[C@@H]4OC(CO)C(O)[C@H](O)C4O)[C@@H](O)[C@@H]3O)[C@H](O)C2O)C(O)C(O)C1O` (some centres undefined), the protection from apoptosis is reported as -2.17% (inactive).
With `CC(OC(=O)c1c(F)cccc1F)C(=O)NCCC1=CCCCC1` (centres undefined) the protection from apoptosis was -3.37% (inactive).
With `Oc1ccc(/C=N/NC2=NCCCCC2)c(O)c1` the protection from apoptosis was -2.33% (inactive).
With `Cc1cccc(C(=O)NNC(=O)c2cccc([N+](=O)[O-])c2)c1` the protection from apoptosis was -5.35% (inactive).
In the case of `COC(=O)c1c(NC(=O)COc2ccc(Cl)cc2Cl)sc2c1CC(C)(C)NC2(C)C`, the protection from apoptosis is reported as 114% (active).
With `CCC(CO)Oc1cc(NC(=O)c2cccc3ccccc23)c2ncn(C(C)C)c2c1` (centres undefined) the protection from apoptosis was 4.17% (inactive).
For `COc1ccc(CCNC(=O)/C(C#N)=C2\N=C(NC(=O)c3cccs3)c3ccccc32)cc1`, the protection from apoptosis was -2.09% (inactive).
In the case of `C=CC[C@H](CC(=O)NCCO)C(=O)N[C@@H](COC(=O)[C@@H](CC=C)Cc1ccc(F)cc1)Cc1c[nH]c2ccccc12`, the protection from apoptosis is reported as 6.33% (inactive).
For `Cc1occc1C(=O)N/N=C/c1ccc(-c2cccc([N+](=O)[O-])c2)o1`, the protection from apoptosis was 4.96% (inactive).
With `COc1cc(OC)cc(-c2cc3ccc(F)cc3cn2)c1` the protection from apoptosis was 3.7% (inactive).
With `CCCCCCCCCCOC(=O)Cn1c(COc2ccc(C)cc2)[n+](C)c2ccccc21` the protection from apoptosis was 112% (active).
For `O=C(COC(=O)c1cccnc1Cl)NC12CC3CC(CC(C3)C1)C2`, the protection from apoptosis was -1.6% (inactive).
For `Cc1ccc2nc(-c3ccc(NC(=O)c4cccnc4)cc3)oc2c1`, the protection from apoptosis was 106% (active).
With `C=CCC[C@H](Cc1ccc(F)cc1)C(=O)OC[C@@H](NC(=O)[C@@H](CC=C)CC(=O)N[C@H](CO)Cc1ccccc1)C(C)(C)C` the protection from apoptosis was 5.28% (inactive).
In the case of `N/C(=N\OC(=O)Nc1ccc(Cl)c(Cl)c1)c1ncc(C(F)(F)F)cc1Cl`, the protection from apoptosis is reported as -13.2% (inactive).
For `Cc1c(Cl)c([N+](=O)[O-])nn1Cc1ccc(C(=O)N/N=C\c2cc(Cl)ccc2O)o1`, the protection from apoptosis was 89.7% (active).
With `Cc1cc(Nc2ccccc2)n(C(=O)c2ccc(N)cc2)n1` the protection from apoptosis was -16.4% (inactive).
With `Cc1occc(=O)c1OCc1ccc(F)cc1` the protection from apoptosis was -6.87% (inactive).
For `Cc1ccc(S(=O)(=O)N2CCN(C(=O)Cn3c(=O)cnc4ccccc43)CC2)c(C)c1`, the protection from apoptosis was 3.1% (inactive).
With `CCOC(=O)N1CCN(C(c2cccnc2)c2ccc3cccnc3c2O)CC1` (centres undefined) the protection from apoptosis was 35.8% (inactive).
With `COc1ccccc1OCCNc1cc(N2CCOCC2)ccc1[N+](=O)[O-]` the protection from apoptosis was -8.92% (inactive).
For `COc1cccc2sc3cc(NCC[C@@H]4CCCN4C)ccc3c(=O)c12`, the protection from apoptosis was -2.22% (inactive).
For `Cc1cccc(-n2ncc3c(=O)[nH]c(SCC(=O)Nc4cc(C)on4)nc32)c1`, the protection from apoptosis was 1.12% (inactive).
For `C/C(=N\NC(=O)Cc1ccc(F)cc1)c1ccc(F)cc1`, the protection from apoptosis was -1.1% (inactive).
With `CC1CCCC(C)N1C(=O)COC(=O)COc1ccccc1C#N` (centres undefined) the protection from apoptosis was -0.693% (inactive).
In the case of `CCOC(=O)c1ccc(NC(=O)c2cccnc2)cc1`, the protection from apoptosis is reported as 112% (active).
For `C/C(=N\NC(=O)Cc1ccc(Cl)cc1)c1ccccn1`, the protection from apoptosis was 87.6% (active).
For `CCOc1ccc(S(=O)(=O)N2CCCCC2)cc1NC(=O)CN1CCCC1c1cccs1` (centres undefined), the protection from apoptosis was 108% (active).
With `COc1ccccc1-c1sc2ccccc2c1C#CC1(O)CCCCC1` the protection from apoptosis was -12% (inactive).
For `CCCN(CC(=O)NC(=O)NC1CCCCC1)CC(=O)Nc1cc(Cl)ccc1Cl`, the protection from apoptosis was -6.07% (inactive).
In the case of `CCN1CCN(C(c2cccnc2)c2cc(Cl)c3cccnc3c2O)CC1` (centres undefined), the protection from apoptosis is reported as 92.4% (active).
With `CCC(CO)Oc1cc(NC(=O)c2cccc(F)c2)c2ncn(C(C)C)c2c1` (centres undefined) the protection from apoptosis was -0.224% (inactive).
For `CN(CCc1ccccn1)C(=O)c1ccc(OC2CCN(Cc3ccccn3)CC2)cc1`, the protection from apoptosis was 0.235% (inactive).
With `COc1cccc(/C=N/Nc2cc(C)nc(-c3ccccc3O)n2)c1O` the protection from apoptosis was 83.1% (active).
With `O=C(NC(Nc1nc2ccc([N+](=O)[O-])cc2s1)(C(F)(F)F)C(F)(F)F)c1ccccc1` the protection from apoptosis was 118% (active).
In the case of `Cc1ccc(-c2c[n+](CC(=O)Nc3ccccc3)c3n2CCC3)cc1`, the protection from apoptosis is reported as -4.97% (inactive).
In the case of `COc1ccc(-c2nc3cnccn3c2NC2CCCCC2)cc1-c1cccc(Cl)c1`, the protection from apoptosis is reported as -8.81% (inactive).
For `COc1cc(NC(=O)c2[nH]cnc2C(N)=O)cc(C(=O)Nc2cccc(C(F)(F)F)c2)c1`, the protection from apoptosis was 114% (active).
For `CN(CC(=O)Nc1ccc(Cl)cc1)CC(=O)Nc1cccc2ccccc12`, the protection from apoptosis was 0.976% (inactive).
With `CCn1nnc2cc(C(=O)Nc3ccc(C(=O)OC(C)C)cc3)ccc21` the protection from apoptosis was 1.63% (inactive).
For `C[C@H]1COC(=O)[C@H](CC(=O)OC(C)(C)C)C/C=C\C[C@@H](CC(=O)N[C@H](CO)Cc2ccccc2)C(=O)N1`, the protection from apoptosis was 0.417% (inactive).
In the case of `Clc1ccc(N/N=C/c2cccs2)nn1`, the protection from apoptosis is reported as -1.26% (inactive).
For `Cc1cccc(C(=O)N[C@H](C(=O)NCc2cccs2)C(C)C)c1`, the protection from apoptosis was 3.35% (inactive).
For `CC(=O)N1c2ccc(S(=O)(=O)N3CCCC(C(=O)Nc4cccc(Cl)c4)C3)cc2CC1C` (centres undefined), the protection from apoptosis was 6.26% (inactive).
With `CCCCCCCCCCOC(=O)Cn1c(COc2cccc(OC)c2)[n+](C)c2ccccc21` the protection from apoptosis was 109% (active).
In the case of `CC(C)c1ccc(Cc2nnc(NCCCO)[nH]c2=O)cc1`, the protection from apoptosis is reported as -1.74% (inactive).
In the case of `COc1ccccc1-c1oc2ccccc2c1C#CCCCCO`, the protection from apoptosis is reported as -5.68% (inactive).
For `Cc1ccc(-c2nn(-c3ccccc3)cc2/C=C/C(=O)Nc2cccc(S(N)(=O)=O)c2)cc1`, the protection from apoptosis was 120% (active).
With `Cc1ccc(S(=O)(=O)NC(=O)Nc2nc(-c3ccc(F)c(F)c3)cs2)cc1` the protection from apoptosis was -25.4% (inactive).
With `Cc1ccc(NS(=O)(=O)c2ccc(C(C)C)cc2)cc1S(=O)(=O)N1CCOCC1` the protection from apoptosis was 4.91% (inactive).
For `CCc1cccc(CC)c1NC(=S)Nc1ccc2cn[nH]c2c1`, the protection from apoptosis was -5.93% (inactive).
With `COc1ccc(C(CCNCc2ccccc2F)c2ccc(F)cc2)cc1` (centres undefined) the protection from apoptosis was 1.89% (inactive).
In the case of `NC(=O)c1c(Nc2nc3c(F)cccc3s2)sc2c1CCCC2`, the protection from apoptosis is reported as -4.14% (inactive).
For `CCOC(=O)COc1ccc([N+](=O)[O-])cc1`, the protection from apoptosis was -8.02% (inactive).
With `O=C(Cc1nc2ccccc2[nH]c1=O)c1ccc(Cl)cc1` the protection from apoptosis was -0.338% (inactive).
In the case of `COc1ccc(N2CCN(C(C)=C3C(=O)c4ccccc4C3=O)CC2)cc1`, the protection from apoptosis is reported as -2.02% (inactive).
With `O=C(Cc1ccc2c(c1)CCCC2)Nc1ccccc1Cl` the protection from apoptosis was 9.68% (inactive).
In the case of `Cc1ccc(NC(=O)/C(=C/c2ccc([N+](=O)[O-])cc2)NC(=O)c2ccccc2)cc1`, the protection from apoptosis is reported as -0.596% (inactive).
With `COc1ccc(Cc2nc(-c3ccccn3)no2)cc1OC` the protection from apoptosis was 4.66% (inactive).
